# ± gives the standard deviation.
# Test system: MILI (PIWIL2) piRISC loaded with L1MC piRNA (26 nt)
# Assay: pre-steady-state target cleavage rate (min^-1); guide: L1MC piRNA 5'p-UAACUAAAUACUAUGCAAGCUGUAGG; MIWI and MILI are mouse PIWI proteins and EfPiwi is from a freshwater sponge; tags in brackets are library labels; higher = faster piRNA-guided slicing of the target
# Summary of the method: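 Cleave-'n-Seq measured uncleaved targets by sequencing after a transcribed, DNA-blocked target RNA library […] was mixed with 1 nM active affinity-purified piRISC holding one synthetic guide, with or without 500 nM GTSF1 partner protein, at 33 °C in HEPES–potassium acetate buffer for 0–8 or 0–960 min. Counts were normalised to depth and to weakly complementary targets, three trials were pooled, and k3 was capped at 0.0001 min^-1. A burst-and-steady-state fit gave the pre-steady-state cleavage rate.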
# [1] = auxiliary factor: 500 nM mouse GTSF1
# [2] = auxiliary factor: none (no GTSF1)
# 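Also: 1 nM active piRISC with 0.1 nM target library at 33 °C single turnover.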
sequence,measurement,setting,value
UCCUCCUACAGCUUCGAUAGUAUUUAGAAA,pre-steady-state target cleavage rate,[1],0.0982 ± 0.019
UCCUGGAUGUCGAACGUUAGUAUUUCGUUA,pre-steady-state target cleavage rate,[2],< 0.0001
UCCUGGAUGUCGAACGUAUCUAUUAAGUUA,pre-steady-state target cleavage rate,[2],< 0.0001
UCCUGGAUCAGCUACGAUAGUAUUUAGUAA,pre-steady-state target cleavage rate,[1],0.0254 ± 0.0088
UCCUGGUACAGCUUGCAUAGUAAUUAGAAA,pre-steady-state target cleavage rate,[1],0.0664 ± 0.018
UCCUGGAUGAGCUUGCAUAGUAUUAAGUAA,pre-steady-state target cleavage rate,[1],0.0732 ± 0.021
UCCUGGAUGUCCUUGCUUAGUAUUUAGUAA,pre-steady-state target cleavage rate,[1],0.0426 ± 0.013
UCCUGGAUGUCGAACGAUAGUAUUUACAUA,pre-steady-state target cleavage rate,[2],< 0.0001
UCCUGGAUCAGCUAGCAUAGUAUUUACAAA,pre-steady-state target cleavage rate,[1],0.127 ± 0.023
UCCUGGAUCAGCUACCAUAGUAUUUAGAAA,pre-steady-state target cleavage rate,[1],0.024 ± 0.0091
UCCUGGAUGUCGAAGCAUAGUAUUGAGUUA,pre-steady-state target cleavage rate,[1],0.00685 ± 0.0034
UCCUGGAUGUCCUUGCAUAAUAUUUAGUUA,pre-steady-state target cleavage rate,[1],0.0892 ± 0.015
UCCUGGAUGUCGAACGUAUCUAUUUAGUCUA,pre-steady-state target cleavage rate,[2],< 0.0001
UCCUGCUACAGCUUGCAUAAGUAUUUAGUUA,pre-steady-state target cleavage rate,[1],0.0171 ± 0.0064
UCCUCCUACAGCUUGCAUAGUAAAAAGUUA,pre-steady-state target cleavage rate,[1],0.0965 ± 0.016
UCCUGGAUGUCGAAGCAUCGUAUUUAGUUA,pre-steady-state target cleavage rate,[1],0.00755 ± 0.0031
UCCUGCUACAGCUUGCAUAGGAUUUAGUUA,pre-steady-state target cleavage rate,[1],0.00856 ± 0.0037
UCCUGGAUGUCGAAGCAUAGUAUUUAGUGUA,pre-steady-state target cleavage rate,[1],0.035 ± 0.012
UCCUGGAUGUCGAACGUAUCUUAUUAGUUA,pre-steady-state target cleavage rate,[2],< 0.0001
UCCUGCUACAGCUUGCUAUGUAUUUAGUAA,pre-steady-state target cleavage rate,[1],0.0455 ± 0.019
UCCUGGAUGAGGUUGCAUAGAAUUUAGUUA,pre-steady-state target cleavage rate,[1],0.00935 ± 0.0046
UCCUGGAUGUCCUUGCAUAGUAUUUAGUGUA,pre-steady-state target cleavage rate,[1],0.0384 ± 0.012
UCCUGGAUGUCGAACGAUGAGUAUUUAGUUA,pre-steady-state target cleavage rate,[2],< 0.0001
UCCUGGAUGUGCUUGCAUUGUAUUUAGUAA,pre-steady-state target cleavage rate,[1],0.0856 ± 0.015

# Reference: the supplement of paper PMC10338343
